Laboratory results from PubChem BioAssay (NCI).
This is part of a sample that, as a whole, favours compounds with a hit. Of some 83,000 tested, about 20% had one in any assay.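 Single-concentration screen, 48 h exposure, 96-well plates. Endpoint: percent growth. Below 10 = active.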 Unmarked numbers belong to inactive results. Activity calls are given as the source filed them.

Columns and labels:
Experiment in all cases: NCI-60 one-dose screen, 48 h (100 = growth as untreated, 0 = no growth, -100 = all killed)
Settings in all cases: 10 µM unless noted
NCI-H23 lung = test system: NCI-H23 lung
NCI-H322M lung = test system: NCI-H322M lung
HOP-62 NSCLC = test system: HOP-62 NSCLC
NCI-H460 lung = test system: NCI-H460 lung
HOP-92 NSCLC = test system: HOP-92 NSCLC
NCI-H522 lung = test system: NCI-H522 lung
A549/ATCC NSCLC = test system: A549/ATCC NSCLC
786-0 renal = test system: 786-0 renal
COLO 205 colon = test system: COLO 205 colon
DU-145 prostate = test system: DU-145 prostate
K-562 leukemia = test system: K-562 leukemia
MALME-3M melanoma = test system: MALME-3M melanoma
MDA-MB-231 breast = test system: MDA-MB-231 breast
RXF 393 renal = test system: RXF 393 renal
SF-268 CNS = test system: SF-268 CNS
SF-295 CNS = test system: SF-295 CNS
SF-539 CNS = test system: SF-539 CNS
UACC-257 melanoma = test system: UACC-257 melanoma
M14 melanoma = test system: M14 melanoma
HCT-15 colon = test system: HCT-15 colon

Compound	growth (NCI-H23 lung)	growth (NCI-H322M lung)	growth (HOP-62 NSCLC)	growth (NCI-H460 lung)	growth (HOP-92 NSCLC)	growth (NCI-H522 lung)	growth (A549/ATCC NSCLC)	growth (786-0 renal)	growth (COLO 205 colon)	growth (DU-145 prostate)	growth (K-562 leukemia)	growth (MALME-3M melanoma)	growth (MDA-MB-231 breast)	growth (RXF 393 renal)	growth (SF-268 CNS)	growth (SF-295 CNS)	growth (SF-539 CNS)	growth (UACC-257 melanoma)	growth (M14 melanoma)	growth (HCT-15 colon)
O=C(Nc1ccc(I)cc1F)c1cc(Br)ccc1O	3.44% (active)	7.16% (active)	-5.03% (active)	2.62% (active)	-10.8% (active)	-7.93% (active)	7.17% (active)	1.97% (active)	46.9%	14.2%	8.5% (active)	-27.4% (active)	-21.2% (active)	2.4% (active)	7.21% (active)	-64.9% (active)	0.872% (active)	-18.2% (active)	-10.4% (active)	0.459% (active)
O=C1/C(=C\c2ccc[nH]2)c2ccccc2N1c1ccccc1	87.9%	91.7%	106%	95.8%	96%	75.5%	96%	98.1%	108%	112%	90.9%	103%	84.4%	105%	101%	104%	94%	110%	109%	82.7%
N#Cc1c(N)nc2c(c1N)C(c1ccc(F)cc1)c1ccc(N)cc1O2 (stereo not drawn)	117%	150%	113%	110%	97.2%	86.4%	101%	92.3%	124%	110%	104%	136%	118%	92.3%	105%	83.1%	103%	102%	111%	100%
CCN(CCO)CCNc1ccc(C)c2sc3cc(Cl)ccc3c(=O)c12	59.6%	47%	38.5%	-75.9% (active)	4.54% (active)	50.2%	24.6%	-60.1% (active)	-80.9% (active)	16.9%	-43.6% (active)	-27.8% (active)	-42.8% (active)	5.22% (active)	44.6%	12.5%	73.1%	-49.8% (active)	-74.2% (active)	-44.9% (active)
O=C(Nc1ccc(Cl)cc1F)c1cc(Br)ccc1O	4.02% (active)	7.3% (active)	1.76% (active)	4.27% (active)	-12.8% (active)	-12.9% (active)	7.61% (active)	3.02% (active)	51.5%	17.2%	8.83% (active)	-16.9% (active)	-26.1% (active)	7.94% (active)	13.6%	-48.3% (active)	7.34% (active)	-15.8% (active)	8.91% (active)	4.84% (active)
CCOC(=O)C(CC(=O)O)=C(C(=O)OCC)C(=O)OCC	105%	114%	104%	107%	89.5%	114%	101%	115%	121%	109%	106%	121%	123%	102%	107%	100%	102%	100%	115%	96.8%
COc1cc(C(=O)O/N=C(\N)Cc2cccc3ccccc23)cc(OC)c1OC	80.7%	18.1%	27.6%	-47.9% (active)	-7.36% (active)	-10.9% (active)	12.2%	45.9%	-92.6% (active)	47.5%	-43.2% (active)	-85.9% (active)	-46.6% (active)	7.59% (active)	17.6%	-84.6% (active)	-88.7% (active)	-89.3% (active)	-72.7% (active)	–
COc1cc2nc(-c3cnc(N(C)C)nc3)nc(NC3CCN(Cc4ccccc4)CC3)c2cc1OC	-33.8% (active)	-85.7% (active)	-70.4% (active)	-71.1% (active)	-76.8% (active)	-64.2% (active)	-66.3% (active)	-71% (active)	-82.5% (active)	-83.9% (active)	-40.4% (active)	-74.4% (active)	-87.7% (active)	-78.6% (active)	-60% (active)	-92% (active)	-92.9% (active)	24.1%	-80.6% (active)	-85.9% (active)
COc1cccc(C(=O)NC(c2ccc(C)cc2)c2cc(Cl)c3cccnc3c2O)c1 (stereo not drawn)	28.7%	9.1% (active)	9.9% (active)	0.0612% (active)	31.8%	9.38% (active)	6.84% (active)	6.38% (active)	14.4%	15.3%	7.41% (active)	-1.84% (active)	31.2%	9.4% (active)	6.71% (active)	-0.279% (active)	1.97% (active)	-7.2% (active)	-13.9% (active)	28.1%
O=C(Nc1ccc(I)cc1F)c1cc(Cl)ccc1O	1.96% (active)	8.59% (active)	2.14% (active)	4% (active)	-15.8% (active)	-17.1% (active)	7% (active)	-7.97% (active)	42.8%	13.8%	8.14% (active)	-28.9% (active)	-17.6% (active)	1.47% (active)	5.87% (active)	-62.8% (active)	2.65% (active)	-18.1% (active)	-22% (active)	2.58% (active)
COc1cc(C(=O)Nc2ccc(-c3nc4ccccc4[nH]3)cc2)cc(OC)c1OC	72.6%	94.5%	42.5%	22.6%	56.4%	25%	45.8%	73.4%	44.6%	87.9%	15.2%	81.3%	61.4%	28%	55.4%	9.85% (active)	34.7%	78.1%	43.5%	–
O=NN(Cc1cccnc1)C(=O)NC1CCCCC1	111%	106%	107%	109%	82.3%	90.5%	93.9%	108%	111%	116%	101%	102%	127%	102%	106%	80.7%	96.2%	92.5%	107%	108%
Cc1ccc(Cn2c(N3CCC(C(=O)NCc4cccs4)CC3)nc3ccccc32)cc1	85.2%	114%	85%	82.5%	73.9%	107%	95%	89.1%	96.9%	72.8%	-42.9% (active)	63.6%	71.3%	80.7%	72.3%	97%	88%	119%	31.5%	87%
COc1ccc(CN2CCCC(C(=O)c3ccc(C(F)(F)F)cc3)C2)c(O)c1 (stereo not drawn)	37.3%	80.6%	37.5%	7.11% (active)	36.5%	-36.6% (active)	32.3%	41.5%	-23.1% (active)	50.6%	7.39% (active)	12.7%	7.33% (active)	20.4%	30.5%	-20.8% (active)	14.8%	40.1%	18.9%	25.7%
CCOC(=O)c1c(C=O)nc2ccccc2c1/C=C/c1ccc(Cl)cc1	100%	99.8%	103%	100%	92.8%	78.8%	96.4%	106%	119%	96.3%	61.7%	100%	87.7%	99.5%	91.2%	101%	90.9%	105%	91.6%	89.6%
CCOc1cccc(/C=N/NC(=O)C(=O)Nc2cccc(C(F)(F)F)c2)c1O	43.4%	30.7%	39.1%	15.2%	43.8%	-0.686% (active)	21.3%	23%	11.5%	39.8%	21.7%	56.7%	31.7%	37.6%	35.4%	10%	11.7%	5.14% (active)	13.2%	22.3%
